From ChEMBL document CHEMBL4513216, “Probing the Open Global Health Chemical Diversity Library for Multistage-Active Starting Points for Next-Generation Antimalarials” (ACS Infect Dis, 2020)
In all, about 68,000 compounds went through this assay and about 2,700 (4%) showed an effect of 50% or more. The full list was thinned out, with strong results kept by preference.

The compounds below were run on Plasmodium berghei (assay: Screen against P. berghei liver stage (PbLuc), transformed with Luciferase, at 2uM). Conditions: tested at 2 uM.
Assay type: functional, HepG2

Question: How did the INHIBITION turn out when `Nc1nccc(C2CCCCN2Cc2cccc(F)c2)n1` (configuration not stated) was run?
Answer: 25.72%

Question: `CN1[C@@H]2CC[C@H]1CN(C(=O)c1ccc(-c3ccccc3)[nH]1)CC2` was tested. Which INHIBITION did it give?
Answer: 21.95%

Question: For `CN(Cc1ccsc1)C(=O)Nc1ccc(S(C)(=O)=O)cc1`, which INHIBITION is on record?
Answer: -12.75%

Question: For `O=C(C[C@@H]1COC[C@H]2CN(C(=O)c3cccnc3)C[C@@H]12)N1CCOCC1`, which INHIBITION is on record?
Answer: 22.89%

Question: `CN(C)CC1(O)CCCN(c2noc(-c3ccccc3)n2)CC1` (configuration not stated) was tested. Which INHIBITION did it give?
Answer: 12.55%

Question: Which INHIBITION does the source give for `Cc1cc(C)c(CNC(=O)N2CCN(c3ccccn3)CC2)c(=O)[nH]1` here?
Answer: 7.64%

Question: `CCN(Cc1ccncc1)C1CCCN(Cc2ccc(F)cc2OC)C1` (configuration not stated) was tested. Which INHIBITION did it give?
Answer: 51.42%

Question: Which INHIBITION does the source give for `O=C(NCCc1cc(F)ccc1F)NCC(O)C1CC1` (configuration not stated) here?
Answer: 30.69%

Question: How did the INHIBITION turn out when `Cc1ccc(C(=O)NC2CCN(C(=O)Nc3ccccn3)CC2)o1` was run?
Answer: 20.11%

Question: For `Cc1nnc(SCC(=O)N2CCc3[nH]nc(C4CCC4)c3C2)o1`, which INHIBITION is on record?
Answer: 22.34%

Question: How did the INHIBITION turn out when `COCCN1CCC(c2cncc(-c3cccc(Cl)c3)n2)CC1` was run?
Answer: 32.39%

Question: For `CC(C)(C)c1n[nH]c(C2CN(C(=O)c3ccsc3)CCO2)n1` (configuration not stated), which INHIBITION is on record?
Answer: 31.19%

Question: With `CS(=O)(=O)CCN(CCCO)C1CCc2ccccc21` (configuration not stated) as the compound, how does the INHIBITION read?
Answer: 14.3%

Question: How did the INHIBITION turn out when `O=C(O)c1c(-c2ccoc2)ncc2c1CCN(C1CCOC1)C2` (configuration not stated) was run?
Answer: 55.52%

Question: Which INHIBITION does the source give for `Cc1ccccc1CN1CCC2(CC1)CN(S(=O)(=O)c1ccccc1)C2` here?
Answer: 43.51%

Question: How did the INHIBITION turn out when `Cc1cc(C)n(CC2CCCN2CCS(C)(=O)=O)n1` (configuration not stated) was run?
Answer: -6.16%

Question: `O=S(=O)(CCNCc1cc(O)c2cc(F)ccc2n1)N1CCCC1` was tested. Which INHIBITION did it give?
Answer: -9.89%

Question: For `CC(C)Nc1cc(N2CCC(n3cc(CCO)nn3)CC2)ncn1`, which INHIBITION is on record?
Answer: 69.71%

Question: For `O=C(CN1CCC(c2ccccc2)CC1)NCc1cc2n(n1)CCNC2`, which INHIBITION is on record?
Answer: 5.21%

Question: How did the INHIBITION turn out when `CCOc1ncccc1C(=O)N1CCCC(n2nc(C)cc2C)C1` (configuration not stated) was run?
Answer: 58.29%

Question: For `CCOC(C)C(=O)N(C)C1CCN(c2ccc(OC)cc2)CC1` (configuration not stated), which INHIBITION is on record?
Answer: 73.09%

Question: With `Cc1oncc1C(=O)NCc1cc(=O)n2c(n1)CN(C(C)C)CCC2` as the compound, how does the INHIBITION read?
Answer: 4.42%

Question: How did the INHIBITION turn out when `O=C(NCCNc1ncccn1)C1CC(=O)N(CC2CC2)C1` (configuration not stated) was run?
Answer: 4.96%

Question: With `CS(=O)(=O)N1CCc2sc(C(=O)NCc3ccccc3)cc21` as the compound, how does the INHIBITION read?
Answer: 38.62%

Question: With `COCCn1ccnc1C1CCN(C(=O)c2cccc(COC)n2)CC1` as the compound, how does the INHIBITION read?
Answer: -2.69%

Question: How did the INHIBITION turn out when `O=S(=O)(C1CC1)N1CCC2(CN(c3ncccn3)C2)C1` was run?
Answer: -12.25%

Question: `Cc1[nH]ccc1C(=O)N1CCC2(CC1)c1nc[nH]c1CCN2S(C)(=O)=O` was tested. Which INHIBITION did it give?
Answer: 0.31%
